Source: PMC4336329 (PLoS ONE, 2015)
Screen size: about 310,000 compounds; about 2,200 (0.71%) showed an effect of 50% or more. Effects have a minus sign here. The sample as a whole holds a higher share of strong results than the screen did.

Target: human ether-à-go-go-related gene (hERG) potassium channel (human, UniProt Q12809)
Assay: primary screen, population patch clamp on CHO cells stably expressing hERG; higher = less effect of the substance

Chain of human ether-à-go-go-related gene (hERG) potassium channel (Q12809 whole entry, looked up): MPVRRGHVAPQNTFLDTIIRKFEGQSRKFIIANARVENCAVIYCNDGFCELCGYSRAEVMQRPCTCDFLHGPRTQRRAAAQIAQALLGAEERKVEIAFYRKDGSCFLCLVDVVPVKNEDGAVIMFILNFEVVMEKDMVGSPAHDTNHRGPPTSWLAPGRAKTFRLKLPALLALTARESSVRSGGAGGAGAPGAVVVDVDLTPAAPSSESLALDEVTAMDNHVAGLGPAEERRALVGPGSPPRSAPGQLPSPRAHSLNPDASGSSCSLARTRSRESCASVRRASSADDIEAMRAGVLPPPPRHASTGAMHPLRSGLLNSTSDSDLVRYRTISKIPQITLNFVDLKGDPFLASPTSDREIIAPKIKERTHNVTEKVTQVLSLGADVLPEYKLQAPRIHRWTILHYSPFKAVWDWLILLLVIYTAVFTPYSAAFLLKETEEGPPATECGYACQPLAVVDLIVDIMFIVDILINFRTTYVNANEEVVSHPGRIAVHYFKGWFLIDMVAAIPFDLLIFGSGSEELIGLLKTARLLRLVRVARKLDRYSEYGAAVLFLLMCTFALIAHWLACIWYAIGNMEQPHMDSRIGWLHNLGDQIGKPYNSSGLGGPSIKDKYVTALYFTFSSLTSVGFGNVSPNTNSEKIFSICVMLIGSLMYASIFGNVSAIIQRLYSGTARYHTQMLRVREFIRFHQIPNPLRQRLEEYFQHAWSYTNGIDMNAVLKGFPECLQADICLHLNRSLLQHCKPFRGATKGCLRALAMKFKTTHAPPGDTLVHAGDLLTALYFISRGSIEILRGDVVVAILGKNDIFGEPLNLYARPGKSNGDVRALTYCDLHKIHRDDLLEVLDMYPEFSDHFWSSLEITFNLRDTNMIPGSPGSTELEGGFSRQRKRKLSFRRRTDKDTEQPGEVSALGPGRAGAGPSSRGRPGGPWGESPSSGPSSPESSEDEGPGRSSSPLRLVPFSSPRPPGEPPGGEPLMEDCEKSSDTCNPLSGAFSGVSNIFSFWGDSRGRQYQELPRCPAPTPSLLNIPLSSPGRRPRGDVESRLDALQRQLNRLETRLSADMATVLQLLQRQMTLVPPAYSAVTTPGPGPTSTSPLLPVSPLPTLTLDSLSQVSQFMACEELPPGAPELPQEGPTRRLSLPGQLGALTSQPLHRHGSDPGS

Row | SMILES | hERG current change (%, negative = inhibition) at 1uM [%]
1 | CCc1ccc(C(=O)c2cnc3ccc(OC)cc3c2N2CCN(CC)CC2)cc1 | -46.6
2 | Cc1sc2ncn(CC(=O)NCCCC(=O)N3CCC4(CC3)OCCO4)c(=O)c2c1C | 10.7
3 | Cc1cccc(NC(=O)c2cc3c(=O)n4ccccc4nc3s2)c1 | 11.5
4 | O=S(=O)(Nc1nc(-c2ccccc2)cs1)c1cccc(C(F)(F)F)c1 | 10.5
5 | CCN1/C(=C\C=C\C2=[N+](CC)c3ccccc3C2(C)C)C(C)(C)c2ccccc21.[O-][Cl+3]([O-])([O-])[O-] | -86.1
6 | Cc1cccn2c(=O)c3cc(C#N)c(=NC(=O)c4cccs4)n(CC(C)C)c3nc12 | 7.98
7 | CCOC(=O)C1CCN(C(C)C(=O)c2c[nH]c3ccccc23)CC1 (stereo not shown) | -1.89
8 | CC1(c2nnc(-c3cccc(Cl)c3)o2)CC(c2cccc([N+](=O)[O-])c2)=NO1 (stereo not shown) | 16.3
9 | CCOC(=O)C1(Cc2cccc(OC)c2)CCN(Cc2cccnc2)CC1 | 11.5
10 | CCOc1ccc(C(=O)N2CCN(Cc3ccccc3)CC2)cc1 | -60.3
11 | O=CNc1ccc(OP(=O)(Oc2ccccc2)Oc2ccccc2)cc1 | 1.71
12 | O=C(CSc1nnc(-c2ccc(Br)cc2)n1CCc1ccccc1)NC1CCS(=O)(=O)C1 (stereo not shown) | -60.7
13 | Cc1ccccc1S(=O)(=O)N(CC(O)CN1CCCCC1)c1ccccc1 (stereo not shown) | -71.2
14 | O=C(Cc1ccccc1)Nc1ccc(SC(F)F)cc1 | 2.98
15 | O=C(CC1NCCNC1=O)Nc1cccc([N+](=O)[O-])c1 (stereo not shown) | 6.97
16 | COc1ccccc1CN1CCC(n2nccc2NC(=O)CCCc2ccccc2)CC1 | -42.7
17 | COc1ccccc1C(=O)Nc1ccon1 | -0.0061
18 | COc1ccc(OCCCN2CCCC(C)C2)cc1 (stereo not shown) | -2.33
19 | CC1CC(C)CN(CCOc2ccc(Br)cc2)C1.O=C(O)C(=O)O (stereo not shown) | -12.4
20 | COC(=O)c1[nH]c2ccc(Br)cc2c1NC(=O)C(C)N1CCN(C2CCCCC2)CC1 (stereo not shown) | -82.6
21 | CS(=O)(=O)Nc1ccc(C2=NN(C(=O)c3ccco3)C(c3ccc(F)cc3)C2)cc1 (stereo not shown) | -44.7
22 | c1csc(-c2nnc(NC3CCCCC3)c3ccccc23)c1 | -40.8
23 | COc1cccc(C(c2sc3nc(C)nn3c2O)N2CCN(c3ccccc3F)CC2)c1 (stereo not shown) | 10
24 | CCn1c(=N)n(CC(O)COc2cccc(C)c2)c2ccccc21.Cl (stereo not shown) | -16
25 | O=S(=O)(c1ccc2nc(-c3ccccc3)[nH]c2c1)N1CCN(c2ccc(Cl)cc2)CC1 | 5.61
